# Compound activity (PubChem BioAssay)
# p53ts 32C kill – kills p53ts cells at the permissive temperature; H1299-p53A138V at 32C, ATP luminescence viability, 24 h; Potency, µM (series often up to 46.1 µM), actives largely listed as cytotoxic; 130,000 compounds, 0.93% hits; further: nearly all actives have a fitted effect of over 55% in size
#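 Cells: H1299 p53ts (A138V), 600/well, pre-incubated 16–30 h at 37C. Cpd up to 46 uM, 24 h, 32C. Readout: ATPlite luminescence, 20 min RT. Normalization: DMSO vs tamoxifen 100 uM. AC50 by Hill equation.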
# Peg3 imprint – induces erasure of genomic imprints in mouse ES cells; mouse ES Peg3-LacZ reporter, beta-gal luminescence, 40 h; Potency, µM (doses to about 60.7 µM), actives largely listed as activators; 110,000 compounds, 0.02% hits
#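 Imprint erasure is scored as LacZ activity from the silenced maternal Peg3 allele in feeder-free female ES cells cultured 40 h with LIF. Luminescence is normalized to in-plate negative controls and fitted to the Hill equation.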
# IkB signaling – IkB pathway inhibition in ABC-DLBCL cells; ABC-DLBCL IkBa-CBG/CBR dual luciferase ratio, 4 h; response scale: scaled: untreated 0%, proteasome inhibitor 100%; 110,000 compounds, 0.04% hits; AID 445; Potency, µM (doses to about 57.1 µM); active means well fitted curve in the direction sought with a large enough effect in the signal ratio, not every such curve was filed as active; inconclusive means small, poorly fitted or top-dose-only effect, or a change in a side signal; the % refers to the signal ratio;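 further: the direction sought is a rising ratio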
#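 Luminescence ratio of IκBα-fused green versus native red beetle luciferase in OCI-Ly3 cells, 4 h post-doxycycline with compound; red signal alone, scaled from basal (0%) to zero light (-100%), flagged nonspecific or cytotoxic effects.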
# p53ts 39C kill – cytotoxicity in p53ts cells at nonpermissive temperature; H1299-p53A138V viability at 39C, ATP luminescence, 24 h; Potency, µM (series often up to 46.1 µM), actives largely listed as cytotoxic; 130,000 compounds, 1.5% hits; AID 902; further: nearly all actives have a fitted effect of over 55% in size
# Numbers stand for hits; - = inactive; ? = inconclusive; . = no result shown; ! = not active in a repeat; [ ] = dose if it differs, or a comment. Most compounds without a hit are left out; they make up all but 1.8% or so of the library. Unless noted, the call rests on the fitted dose curve; in most records, active means well fitted curve in the direction sought with a large enough effect; inconclusive means small, poorly fitted or top-dose-only effect, or another doubt; inactive means no such curve, though single readings can be large; an effect the other way counts as inactive or inconclusive.
SMILES,p53ts 32C kill,Peg3 imprint,IkB signaling,p53ts 39C kill
CCN(CC)CCCNC(=O)c1cn(C)c2ccc(S(=O)(=O)N3CCOCC3)cc2c1=O,-,-[10.9 µM],-,-
COc1ccccc1/C=N/Nc1nncc2ccccc12,?,.,.,-
O=C(c1ccncc1)N1CCN(C(=O)c2cccc3ccccc23)CC1,-,-,-,-
Cc1ccc(CSc2nc3ccncc3n2Cc2nc(-c3ccccc3C)oc2C)cc1,13µM,-[10.9 µM],-,7.9µM
COC(=O)c1ccccc1NC(=O)c1nc(S(=O)(=O)Cc2ccccc2F)ncc1Cl,-,-[10.9 µM],-,-
O=C(c1ccc(OCCN2CCCCC2)cc1)c1c(-c2ccc(O)cc2)sc2cc(O)ccc12,20µM!,-,-,25.1µM!
CC(=O)c1ccc(Nc2nc(C)nc3c2oc2ccccc23)cc1,-,-,-,-
Cc1cc(NC(=O)CCC2CCCCC2)no1,-,.,.,-
CC1CCc2nc(NC(=O)C3CCCO3)sc2C1 (configuration not stated),10µM,-,?,13µM
COc1ccc(OC(=O)c2cc(-c3ccc4c(c3)OCCO4)on2)cc1,13µM,-[10.9 µM],-,13µM
COc1ccc(Cc2nnc(N/N=C/c3ccc(O)cc3)[nH]c2=O)cc1OC,.,.,.,2.82µM
Cc1ccc(-n2c(SCc3cccc(F)c3)nc3[nH]ncc3c2=O)cc1C,-,-[10.9 µM],-,-
COc1ccccc1N=c1oc2cc(O)ccc2cc1C(N)=O,?,-,?,13µM
CN1CCN(C2Cc3ccccc3Sc3ccc(S)cc32)CC1 (configuration not stated),.,-,.,.
CCOc1ccc(C(=O)NCC2CCCO2)cc1 (configuration not stated),-,-,-,-
Cc1ccc(CNC(=O)c2ccc(Cn3c(=O)c4ccccc4n(CC(=O)Nc4c(C)cc(C)cc4C)c3=O)cc2)cc1,15.8µM,-[10.9 µM],-,-
CCc1nnc(NC(=O)CSc2nc3c(cc2C#N)CCCC3)s1,0.794µM,-,-,1.58µM
CCc1ccc(C2=CC(c3cccc(C)c3)n3c(nc4ccccc43)N2)cc1 (configuration not stated),8.9µM,-[10.9 µM],?,5µM
COc1cc(NC(=O)c2ccco2)c(OC)cc1NC(=O)CCC(=O)Nc1cccc(C)c1C,-,-,-,-
Cc1cnc(CNc2nc(-c3ccc(N(C)C)cc3)nc3ccccc23)cn1,10µM,.,-[11.4 µM],10µM
Cc1nnc(NC(=O)c2nc(S(=O)(=O)Cc3ccccc3)ncc2Cl)s1,?,-[10.9 µM],-,16µM
CCN1CCN(C(=O)Cn2ncc3ccsc3c2=O)CC1,-,-,-,-
CCc1ccc(-n2c(SCc3ccccc3C)nc3[nH]ncc3c2=O)cc1,?,-[10.9 µM],?,25.1µM
COc1ccccc1NC(=O)C1=C(C)Nc2nc(SCc3ccccc3Cl)nn2C1c1cccnc1 (configuration not stated),-,-[10.9 µM],?,10µM
Cc1ccc2oc(-c3ccccc3)c(O)c(=O)c2c1,-,-,-[11.4 µM],-
SMILES,p53ts 32C kill,Peg3 imprint,IkB signaling,p53ts 39C kill
CC(C)COc1ccc(C(=O)NCc2ccco2)cc1,-,-,-,-
COc1ccc2oc(-c3ccc(O)cc3)cc(=O)c2c1,5.01µM,-,-[11.4 µM],7.94µM
COC(=O)/C=c1\sc2ncnn2c1=O,-,-,-,-
N=c1n(CCO)c2ccccc2n1CCOc1ccc(F)cc1,-,-[10.9 µM],?,-
O=c1[nH]c2ccccc2n1CCCOc1ccccc1,-,.,-,-
O=C(CC1(O)C(=O)N(CCc2ccccc2)c2ccc(Br)cc21)c1ccccc1O (configuration not stated),-,-[10.9 µM],?,20µM
COC(=O)/C=C/S(=O)(=O)c1ccc(NC(C)=O)cc1,?,-,?,?
CCCOc1ccc(CNC(=O)C(CC)n2nc(C)c3sc4ccccc4c3c2=O)cc1 (configuration not stated),-,-[10.9 µM],-,-
CCS(=O)(=O)c1ncc(Cl)c(C(=O)N(Cc2ccccc2)Cc2ccco2)n1,17.8µM,-[10.9 µM],?,3.98µM
COc1ccc(C2N3CC4(C)CN2CC(C)(C3)C4O)cc1 (configuration not stated),-,-,-,-
CC(C)c1ccc(Cn2ccc3c4c(N)nc(NC5CC5)nc4ccc32)cc1,?,-,-,32µM
NNc1nncc2ccccc12,7.9µM,-,-,10µM
COc1ccc(NC(=O)c2c(C)oc3ccc(O)c(CN4CCCC(C)C4)c23)cc1Cl (configuration not stated),?,-[10.9 µM],?,32µM
Cc1cc(C(F)F)n2ncc(C(=O)NC3CCCCCC3)c2n1,-,-,-,-
N#Cc1ccc(OC(=O)c2cc(-c3ccc4c(c3)OCCO4)on2)cc1,?,-[10.9 µM],-,13µM
Cc1ccc(CNC(=O)c2ccc(Cn3c(=O)c4ccccc4n(CC(=O)Nc4ccc(C)cc4C)c3=O)cc2)cc1,-,-[10.9 µM],?,?
Cc1nc(CSc2nnc(C)s2)cs1,-,-,-,-
Cc1ccc(NS(=O)(=O)c2ccc3oc(=O)c4ncn(C)c4c3c2)cc1C,?,-[10.9 µM],?,?
